High-throughput results from PubChem.
PLK1 PBD block: qHTS for Inhibitors of PLK1-PDB (polo-like kinase 1 - polo-box domain): Primary Screen. Plk1 PBD binding of FITC phosphopeptide, fluorescence polarization. Serine/threonine-protein kinase PLK1 (Homo sapiens), P53350. 360,000 compounds, 2.8% hits. Potency, µM, inactives show max response, negative = inhibition, usual class: inhibitors; note: series mostly up to about 57 µM; nearly all actives have a fitted effect of over 65% in size
RORgamma inh: qHTS for inhibitors of ROR gamma transcriptional activity; Nuclear receptor ROR-gamma (Mus musculus), P51450; Drosophila S2 Gal4-RORgamma UAS-luciferase reporter, 20 h; Potency, µM (doses to about 53.6 µM), inactives show at the top dose activity change, negative = inhibition, actives largely listed as inhibitors; 310,000 compounds, 5.4% hits; AID 2551, 2010; note: nearly all actives have a fitted effect of over 60% in size
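In this cell-based reporter format, copper sulfate (700 uM final) drives Gal4–ROR gamma fusion expression from a metallothionein promoter in Drosophila Schneider cells; compounds preincubated 1 hr, reporter read after 20 hr at ambient temperature.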
ALDH1A1 inh: qHTS Assay for Inhibitors of Aldehyde Dehydrogenase 1 (ALDH1A1) | Aldehyde dehydrogenase 1A1 (Homo sapiens), P00352 | Purified ALDH1A1, NADH fluorescence, propionaldehyde substrate | Potency, µM (series often up to 75.3 µM), for the others: at the top dose activity, negative = inhibition, hits mostly inhibitors | 220,000 compounds, 7.3% hits | AID 1030, 2008; active = well fitted inhibition curve with a large enough effect, not every such curve was filed as active; inconclusive = small, poorly fitted or top-dose-only effect, or another doubt; inactive = no such curve, though single readings can be large or run the other way;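 note: plate controls were no enzyme wells and a reference inhibitor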
Target sequence (P00352 whole entry, looked up): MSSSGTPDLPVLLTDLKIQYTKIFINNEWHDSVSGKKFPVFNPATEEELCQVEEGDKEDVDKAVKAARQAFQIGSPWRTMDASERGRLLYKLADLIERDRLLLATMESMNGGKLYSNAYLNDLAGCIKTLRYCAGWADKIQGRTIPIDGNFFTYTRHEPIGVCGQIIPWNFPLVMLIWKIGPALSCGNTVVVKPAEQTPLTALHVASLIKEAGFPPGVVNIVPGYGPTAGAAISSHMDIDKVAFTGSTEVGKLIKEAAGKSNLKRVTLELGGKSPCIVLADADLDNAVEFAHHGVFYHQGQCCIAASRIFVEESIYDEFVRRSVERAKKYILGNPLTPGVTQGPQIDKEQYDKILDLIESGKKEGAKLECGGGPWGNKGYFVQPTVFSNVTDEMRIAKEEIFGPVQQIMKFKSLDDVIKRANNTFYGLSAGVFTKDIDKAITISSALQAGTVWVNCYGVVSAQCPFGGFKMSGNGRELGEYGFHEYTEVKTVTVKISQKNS
Gal4-VP16 FLuc: VP16 counterscreen qHTS for inhibitors of ROR gamma transcriptional activity; Drosophila S2 Gal4-VP16 UAS-luciferase, luminescence, 20 h; Potency, µM (top dose mostly 53.6 µM), for inactives: at the highest dose activity, negative = inhibition, actives largely listed as inhibitors; 310,000 compounds, 3.5% hits; AID 2546, 2010;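 note: Gal4-VP16 expression switched on by copper sulfate through the metallothionein promoter; nearly all actives have a fitted effect of over 50% in size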
Sfp inh: qHTS Assay for Inhibitors of Bacillus subtilis Sfp phosphopantetheinyl transferase (PPTase). 4'-phosphopantetheinyl transferase ffp (Bacillus subtilis), Q9F4F7. Biochemical Sfp PPTase activity, qHTS. Potency, µM, inactives show largest response in the series, negative = inhibition, usual class: inhibitors. 310,000 compounds, 3.5% hits. AID 1490, 2009;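 note: the enzyme is Sfp with the accession as filed and its product quenches rhodamine fluorescence; 0% = enzyme reaction without inhibitor and -100% = no enzyme wells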
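Step 1, compound plus 15 nM Sfp-PPTase, 15 min, room temperature. Step 2, add rhodamine-CoA (5 uM) and BHQ-2-YbbR (12.5 uM). Step 3, read 525/598 nm fluorescence at 0 and 30 min.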
Active calls of the source: *; ? = inconclusive; nt = no result given; [ ] = another dose, or the depositor's remark. Sampled rows, rich in hits. Any-hit rate of the full collection: about 12%. Unless noted, calls come from the whole dose curve; as a rule, active = well fitted curve in the direction sought with a large enough effect; inconclusive = small, poorly fitted or top-dose-only effect, or another doubt; inactive = no such curve, though single readings can be large; an effect the other way counts as inactive or inconclusive. Unless noted, % is set by controls: 0 for no effect and ±100 for the full control effect; potency is the fitted concentration of half-maximal effect.

SMILES	PLK1 PBD block	RORgamma inh	ALDH1A1 inh	Gal4-VP16 FLuc	Sfp inh
CCn1c(SCC(=O)N2CCN(c3ccc(F)cc3)CC2)nc2ccccc2c1=O	-19%	3%	25µM*	4%	-2%
CCOc1ccc(NC(=O)C(c2ccccn2)N(C(=O)CCl)c2ccc(OC)cc2)cc1 (stereo not drawn)	-12%	?	-7%	?	14µM*
O=C(O)CNC(=O)CCCn1nnc2ccccc2c1=O	8%	37%	nt	-3%	7%
Cc1nn(C)c(C(=O)NC(=S)Nc2ccccc2O)c1Cl	-12%	2µM*	nt	3.2µM*	-1%
Cc1cc(=O)[nH]c2nc3ccccc3n12	5%	nt	nt	nt	nt
CCCN1C(=O)C(NC(C)=O)c2ccccc21 (stereo not drawn)	1%	28%	0.13µM*	-3%	2%
CSC[C@H]1CN(Cc2cccnc2)C(=O)[C@@H]1CC(=O)Nc1ccc(Br)cc1	-5%	nt	nt	nt	nt
O=C(CCS(=O)(=O)c1ccc(Br)cc1)NCCc1ccccc1	30µM*	36%	nt	-7%	16%
O=C(Nc1ccnn1C1CCN(CCCc2ccccc2)CC1)c1cccc(F)c1	0%	-32%	nt	1%	14%
CCOc1ccc2[nH]cc(C(=O)NCc3ccc(F)cc3)c(=O)c2c1	-15%	?	nt	0%	6%
CCCCCCCCCCCC	nt	-9%	nt	-4%	5%
O=C(NC1CCCCC1)C(CCc1ccccc1)N1CCc2ccccc2C1 (stereo not drawn)	-6%	nt	nt	nt	nt
O=C(O)c1cccc(Cn2c(Cl)c(/C=N/NC(=O)c3ccccc3O)sc2=O)c1	-7%	-22%	4%	12%	12%
COc1ccc(N2C3=C(C(=O)CC(C)(C)C3)C(c3ccccc3OC)C3=C2CC(C)(C)CC3=O)cc1	-1%	5%	nt	-10%	-9%
O=C(/C=C\NCC(=O)c1ccccc1)c1ccc2ccccc2c1	-24%	15%	4.5µM*	-15%	-13%
O=C(Nc1cccc(F)c1)N1CCC2(CC1)CCN(C(=O)c1cnccn1)CC2	nt	-14%	14%	5%	13%
Cc1cc(C)[n+](-c2ccc(Oc3ccccc3)c(S(=O)(=O)[O-])c2)[nH]1	27µM*	2%	nt	-2%	17%
O=C(OCC(=O)N1CCN(c2ccccc2)CC1)c1ccccn1	1%	2%	0%	-2%	7%
COc1ccc(C(=O)Nc2ccccc2C(=O)NC(Cc2c[nH]c3ccccc23)C(=O)O)cc1 (stereo not drawn)	24µM*	28%	-10%	-4%	-26%
COC(=O)c1nn2c(C(F)(F)F)cc(-c3ccc(Br)o3)nc2c1Br	-17%	3%	14µM*	-16%	6%
CCCN1C(=O)C(O)(C/C(C)=N/O)c2ccccc21 (stereo not drawn)	-5%	-1%[10 µM]	14%	0%	7%
COc1ccccc1N1CCN(C(=S)NC(=O)/C=C/c2ccccc2)CC1	-12%	0.89µM*	nt	7.1µM*	20%
COC(=O)C(CCSC)NC(=O)c1cc2c(n(-c3ccccc3)c1=O)CC(C)(C)CC2=O (stereo not drawn)	-4%	-15%	28µM*	4%	14%
CCCCCCNC(=O)CC(c1ccccc1)c1cc(Br)ccc1O (stereo not drawn)	-1%	2.8µM*	0%	10µM*	28%
Cc1nn(C)cc1/C=N/NC(=S)Nc1ccc(Cl)cc1Cl	-10%	0.56µM*	?	2.8µM*	-7%
SMILES	PLK1 PBD block	RORgamma inh	ALDH1A1 inh	Gal4-VP16 FLuc	Sfp inh
O=C(N/N=C/c1cccc([N+](=O)[O-])c1)c1cc(-c2ccccc2)nc2ccccc12	-4%	-38%	7%	-30%	3%
O=C(CSc1nnc(COc2cccc3cccnc23)o1)N1CCc2ccccc21	-2%	27%	14µM*	-9%	9%
O=C(NC1CCCCC1)C(c1ccc2ncccc2c1)N(Cc1ccc2c(c1)OCO2)C(=O)c1cccs1 (stereo not drawn)	-9%	?	5µM*	-12%	-16%
CN1CCN(C(=O)C(=O)c2cn(CC(=O)N3CCOCC3)c3ccccc23)CC1	-8%	nt	nt	nt	nt
CN(CC(=O)Nc1ccccc1Br)CC(=O)Nc1ccccc1-c1ccccc1	-10%	nt	nt	nt	nt
CCn1c2ccccc2c(=O)c2ccccc21	-2%	-25%	?	18%	4%
CCN(CC)S(=O)(=O)c1ccc(O)c(NC(=O)c2cc(-c3cc(OC)c(OC)c(OC)c3)nc3ccccc23)c1	19µM*	?	nt	-12%	45µM*
O=C(NCc1ccccn1)C1CCN(S(=O)(=O)c2cc(Cl)ccc2Cl)CC1	-1%	14%	-2%	-1%	5%
CC(C)(C)c1ccc(/C=C/C(=O)N2CCc3ccccc3C2)cc1	-14%	?	-1%	1µM*	-17%
Cc1cc(C(=O)OCC(=O)NC(C)C)c2ccccc2n1	12µM*	3%	nt	-12%	21%
CON(C)C(=O)CCC1CCCN1C(=O)OC(C)(C)C (stereo not drawn)	-5%	nt	nt	nt	nt
COC(=O)c1nc(NC(=S)NC(=O)c2cccs2)sc1C	?	4µM*	nt	4.5µM*	-21%
O=C(NCc1ccccc1OC(F)(F)F)C1CCC(=O)N(CCc2ccccn2)C1 (stereo not drawn)	2%	nt	nt	nt	nt
C[C@H](NC(=O)CNC(=O)[C@@H](NC(=O)[C@H](Cc1ccccc1)NC(=O)CNC(=O)CNC(=O)[C@@H](N)Cc1ccccc1)[C@@H](C)O)C(=O)N[C@@H](CCCN=C(N)N)C(=O)N[C@@H](CCCCN)C(=O)N[C@@H](CO)C(=O)N[C@@H](C)C(=O)N[C@@H](CCCN=C(N)N)C(=O)N[C@@H](CCCCN)C(N)=O	nt	19%	nt	-10%	16%
CC(C)NC(=O)c1cc(C2CCCCN2S(=O)(=O)c2cccc3cccnc23)on1 (stereo not drawn)	-2%	nt	nt	nt	nt
COc1ccc(C(=O)C2CCN(C(=O)c3ccc(F)cc3)CC2)cc1	-16%	?	nt	-10%	4%
CC(C)CN1CCC(=O)N([C@H](CSc2ccccc2)Cc2ccccc2)CC1	21µM*	-2%	nt	-13%	5%
COc1cc(S(=O)(=O)N(Cc2ccc(C)cc2)C2CCCCC2)ccc1-n1cnnn1	-2%	-1%	?	0%	8%
CSc1nncn1/N=C/c1ccc([N+](=O)[O-])cc1	-2%	-14%	-1%	?	19%
COC(=O)c1c(NC(=O)C2CCCCC2C(=O)O)sc2c1CCCCC2 (stereo not drawn)	24µM*	5%	?	10%[10 µM]	1%
O=[N+]([O-])c1ccc(S(=O)(=O)c2ccccc2)nc1	5.3µM*	?	nt	3.5µM*	50µM*
Clc1ccc(OCCn2cnc3ccccc32)c(Cl)c1	0%	80%	10%	-3%	-7%
COc1ccc(C(C#N)Nc2ccccc2)cc1 (stereo not drawn)	nt	15%	?	0%	10%
